The record followed here is PubChem BioAssay (NCATS).

SMILES strings stand for the structures. Results filed as inconclusive are left out. A call without a number means that no potency is given here. The source made the active and inactive calls. Calls come from the whole dose curve; as a rule, active = well fitted inhibition curve with a large enough effect; inconclusive = small, poorly fitted or top-dose-only effect; inactive = flat fitted curve, though single readings scatter.
Potency is the fitted concentration of half-maximal effect.

This test deals with astro (control astrocytes). Briefly: Drug repurposing screens with cells derived from glioblastoma tumor samples (AID 1345199). Note: nearly all actives have a fitted effect of over 40% in size. The conditions noted are these: viability, ATP luminescence, 48 h; series mostly up to 45.9 µM. The procedure: CD133+ cells were isolated from GBM patient biopsies and cultured as neurospheres. Neurospheres from four patients were used to screen the NCATS pharmaceutical collection (NPC) library of approved drugs and bioactive compounds. […] The neurospheres were incubated with drugs for 48 hours in 1536-well format, then assayed with an ATP content cell viability assay. […] These hits were cherry picked to confirm activity in the four original GBM lines screened plus three other slower growing GMB lines (unable to yield enough cells for a full primary screen). Variable activities of the confirmed primary hits in the different GBM patient lines were observed. The patient line 206 responded to the greatest number of compounds and line 923 responded to the least amount of active compounds.
With `NC1=NC(=O)N2CC12` (stereo not given), the Potency result is “inactive”.

`CC(O)CN1CCN(CC(=O)[O-])CCN(CC(=O)[O-])CCN(CC(=O)[O-])CC1.[Gd+3]` (stereo not given): the Potency result is “inactive”. The entry for `ClC1=C(Cl)[C@]2(Cl)[C@@H]3[C@@H]4C[C@@H]([C@H]5O[C@@H]45)[C@@H]3[C@@]1(Cl)C2(Cl)Cl` is “inactive”; for `C[C@]12CCC(=O)C(O)=C1CC[C@@H]1[C@H]3CCC(=O)[C@@]3(C)CC[C@@H]12` it is “inactive”; for `Nc1ccc(Cl)cc1` it is “inactive”. `c1cc2ccc3cccc4ccc(c1)c2c34`: the Potency entry was “inactive”. `C[C@@H]1[C@H](O)[C@@H](C)C=CC=CCCC=CC=CC=CC=C[C@H](O[C@H]2O[C@@H](C)[C@H](O)[C@@H](N)[C@@H]2O)CC2O[C@](O)(C[C@@H](O)[C@H](O)CC[C@@H](O)C[C@@H](O)C[C@@H](O)CC(=O)O[C@H]1C)C[C@H](O)[C@H]2C(=O)O`: the Potency result is “inactive”.

Take `O=C(O)COc1nc(Cl)c(Cl)cc1Cl`: the Potency result was “inactive”.

Take `O=C(O)COc1ccccc1`: the Potency result is “inactive”.

For the molecule `CC(=O)[O][Hg][c]1ccccc1`, the Potency is 1.26 µM (active). Take `O=[N+]([O-])/N=C1\NCCN1Cc1ccc(Cl)nc1`: the Potency result was “inactive”.

In the case of `CN(C)[C@@H]1C(=O)C(C(N)=O)=C(O)[C@@]2(O)C(=O)C3=C(O)c4c(O)cccc4[C@@](C)(O)[C@H]3[C@H](O)[C@@H]12`, the Potency entry is “inactive”. Consider `CCCCOC(=O)c1ccccc1C(=O)OCc1ccccc1`, for which the Potency entry is “inactive”. As for `O=C(Nc1ccccc1-c1ccc(Cl)cc1)c1cccnc1Cl`, the Potency entry is “inactive”. The entry for `C[N+](C)(C)CC(=O)O` is “inactive”. `c1ccc(C2(c3ccccc3)CC2C2=NCCN2)cc1` (stereo not given): the Potency entry was “inactive”. Regarding `OCCCBr`, the Potency entry was “inactive”. For `CC(C)(C)NC[C@H](O)c1ccc(O)cc1Cl`, the Potency entry is “inactive”.

In the case of `O=[N+]([O-])c1ccc([As](=O)(O)O)cc1`, the Potency result was “inactive”. On to `CC[N+]1(CCOC(=O)C(O)(c2ccccc2)c2ccccc2)CCCCC1`, for which the Potency entry was “inactive”.

`Cc1cc(O)ccc1Cl`: the Potency entry was “inactive”.

For `CC(C)(C)C(O)C(Oc1ccc(Cl)cc1)n1cncn1` (stereo not given), the Potency entry is “inactive”. The entry for `CC1(C)CC/C(=C/c2ccc(Cl)cc2)C1(O)Cn1cncn1` (stereo not given) is “inactive”; for `Nc1ccc(Sc2ccc(N)cc2)cc1` it is “inactive”; for `O=C(O)C(Cl)Cl` it is “inactive”. Regarding `CCCCCCCCCCCCCCCC[N+](C)(C)C`, the Potency is 11.2 µM (active). The entry for `CCO/N=C(\CC)C1=C(O)CC(c2c(C)cc(C)cc2C)CC1=O` (stereo not given) is “inactive”; for `CCCN1CCC[C@H](c2cccc(O)c2)C1` it is “inactive”; for `Oc1ccc2c3c1O[C@H]1[C@@H](O)C=C[C@H]4[C@@H](C2)NCC[C@@]341` it is “inactive”.

In the case of `CCOCCOC(C)=O`, the Potency result was “inactive”. Under `NC(=O)CN1CC(O)CC1=O` (stereo not given) stands “inactive”; under `COC(C)(C)CCCC(C)C/C=C/C(C)=C/C(=O)OC(C)C` (stereo not given), “inactive”; under `O=S(=O)(c1ccc(Cl)cc1)c1ccc(Cl)cc1`, “inactive”. `CCOP(=O)(NC(C)C)Oc1ccc(SC)c(C)c1` (stereo not given): the Potency result was “inactive”. Under `O=[N+]([O-])c1c(Cl)c(Cl)cc(Cl)c1Cl` stands “inactive”; under `CCCCc1ccc(C(=O)O)nc1`, “inactive”. The entry for `C[C@]12N[C@H](Cc3ccccc31)c1ccccc12` is “inactive”; for `CCCN(CCC)c1c([N+](=O)[O-])cc(S(N)(=O)=O)cc1[N+](=O)[O-]` it is 31.6 µM (active); for `CN[C@@H]1C[C@@H](c2ccc(Cl)c(Cl)c2)c2ccccc21` it is 20 µM (active). The entry for `C[C@]12CC[C@@H]3[C@@H](CCC4=CC(=O)CC[C@@H]43)[C@@H]1CC[C@@H]2OC(=O)CCc1ccccc1` is “inactive”.
